Drawing on PubChem BioAssay (NCI), this text covers growth for 38 compounds.

Structures are written as SMILES. About 83,000 compounds went through this panel and 20% of them were active in at least one assay; those are over-represented in the sample as a whole.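 96-well plates, one dose, 48 hours. Percent growth reported; active if below 10.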 Unmarked numbers belong to inactive results. Calls of active or inactive are those of the source.

In one experiment the test system is NCI-H522 lung. The experiment can be described thus: NCI-60 one-dose screen, 48 h (100 = growth as untreated, 0 = no growth, -100 = all killed). The note with it: 10 µM unless noted.
Take `COc1ccc(OC)c(/C=C/c2nnc(Nc3ccccc3)o2)c1`: the growth is 82.3%.
Still for that read-out and setting: then `COc1cc2cc(Oc3ccc(NC(=O)Nc4ccc(Cl)c(C(F)(F)F)c4)cc3)c(C)nc2cc1OCCN1CCOCC1`, with 20.7%; and `CCOC(=O)C1=C(N)Oc2c(sc3c(C)cccc23)C1c1ccc(F)cc1` (centres undefined), with 11.8%.
On the same count and under the same terms, for `NCCCNc1nc2ccccc2c2c(=O)c3cccc(F)c3sc12` the value was 38.7%; for `CCc1ccc(Oc2c(-c3ccc(OCc4ccc(Cl)cc4)cc3O)n[nH]c2C(F)(F)F)cc1`, -22.9% (active); for `COc1ccc2sc3c(NCCCNCCO)nc4ccccc4c3c(=O)c2c1`, 70.6%.
Same read-out and setting: for `COc1nc2ccccc2cc1-c1nc2c(cnn2-c2ccc(Br)cc2)c(=O)[nH]1` the value was 2.63% (active).
For `Cc1oc2nc[nH]c(=O)c2c1C(=O)/C=C/c1ccc(Br)cc1`, the growth is 13.9%.

The next experiment concerns A549/ATCC NSCLC. Described as above. The conditions noted are these: 10 µM unless noted.
Consider `COc1ccc(/C=N/Nc2cc(=O)[nH]c3ccc(Cl)cc23)cc1`, for which the growth is 40.2%.
The same measure, in the same setting: then `CCCCCCN(CCCCCC)c1ccc(/C=C2/SC(=O)NC2=O)c(C)c1`, with 73.2%; and `CC(=O)Oc1ccccc1C(=O)N=C1[Se]CCCN1C(=O)c1ccccc1OC(C)=O`, with 77.9%.
For `CC(C)OC(=O)Nc1ccc(-c2nc(-c3cccc(OCCN4CCOCC4)c3)c(-c3ccnc(Br)c3)[nH]2)cc1`, the growth is 40%.
In the case of `Cc1cc2nc3ccc(N=Nc4ccc(N(C)C)cc4)cc3n(-c3ccccc3)c-2cc1=N`, the growth was -75.4% (active).
Still for that read-out and setting: then `CCCCn1c(-c2ccc(-c3nc(-c4ccc(Cl)cc4)no3)cc2)nc(-c2ccccc2)c1-c1ccccc1`, with 36.3%; and `Oc1c(I)cc(I)cc1CNCCCN(Cc1ccccn1)Cc1ccccn1`, with -51.8% (active).
The same measure, in the same setting: then `C/C(=N/NC(N)=S)c1sc(Nc2cccc(Cl)c2)nc1C`, with 92.5%; and `Cc1nn(-c2ccccc2)c2c1N=c1s/c(=C\c3ccc(C(F)(F)F)cc3)c(=O)n1CN2`, with 5.73% (active).
For the compound `O=C(O)CCC(=O)Nc1nnc(-c2ccccc2)s1`, the growth was 102%.
The same measure, in the same setting: for `Oc1ccc(Cl)cc1Cc1cc(Cl)cc(Cl)c1O` the value was 46.8%; for `O=c1c2cccc(Cl)c2sc2c(NCCCNCCO)nc3ccccc3c12`, 27.5%; for `COc1cc(C2CC(c3cccc(Br)c3)=NN2C(C)=O)cc(OC)c1OC` (centres undefined), 29.1%.
Same read-out and setting: for `COc1ccc(-c2nc(NN)c3c(C)nn(-c4ccc(F)cc4)c3n2)cc1` the value was 38.1%.
For the compound `CCOC(=O)NCCc1ccccc1`, the growth was 89.6%.
Still for that read-out and setting: then `COc1ccccc1/C=C1\Oc2cc(OCCN3CCC(Cc4ccccc4)CC3)ccc2C1=O`, with 96.2%.
Still for that read-out and setting: then `O=C(COc1ccc(/C=C2\Cc3ccc(Cl)cc3C2=O)cc1)Nc1nc2ccccc2s1`, with 99.5%; and `CCc1cccc2c3c(sc12)C(c1ccc(F)cc1)C(C#N)=C(N)O3` (centres undefined), with 31.9%.
The same measure, in the same setting: for `Cc1ccc(C(=O)N/N=C/c2cccc([N+](=O)[O-])c2)cn1` the value was 92.1%.
Turning to `CCOC(=O)C1=C(N)Oc2c(sc3c(C)cccc23)C1c1ccc(Cl)cc1` (centres undefined), the growth is 46.2%.
Still for that read-out and setting: then `COc1ccc(-n2c(N)c(-c3nc4ccccc4[nH]3)cc(C#N)c2=O)cc1`, with 94.9%.
On the same count and under the same terms, then `Cc1cc2nc3cc(C)c(N)cc3[n+](-c3ccccc3)c2cc1N`, with 75.1%.
Take `COc1c(N2CC3CCCN(C(C)=O)C3C2)c(F)cc2c(=O)c(C(=O)N[C@H]3C(O)[C@@H](O)C(CO)O[C@H]3O)cn(C3CC3)c12` (some centres undefined): the growth is 103%.
The same measure, in the same setting: then `COc1ccc(C2CC(c3ccc(Nc4nc(Nc5ccc(F)cc5)nc(Nc5ccc(Cl)cc5)n4)cc3)=NN2C(C)=O)cc1` (centres undefined), with 90.2%; and `O=c1[nH][n+](-c2ccc(Br)cc2)no1`, with 48.1%.
As for `O=C(CSc1nccc(Nc2ccc(S(=O)(=O)Nc3nccs3)cc2)n1)c1ccc(C(F)(F)F)cc1`, the growth was 99.6%.
Still for that read-out and setting: for `COc1cc(C2CC(c3ccc(N(C)C)cc3)=NN2C(C)=O)cc(OC)c1OC` (centres undefined) the value was 51.2%; for `COc1ccc2c(c1)c(-c1ccc(-c3cn(C)c4ccc(OC)cc34)o1)cn2C`, 66.4%; for `COc1ccc(CN2c3ccccc3CCc3ccccc32)cc1F`, 21.2%.
Same read-out and setting: for `CC(=O)N1N=C(c2ccc(Nc3nc(Nc4ccc(F)cc4)nc(Nc4ccc(Cl)cc4)n3)cc2)CC1c1ccc(Cl)cc1` (centres undefined) the value was 92.5%; for `COc1ccc(OC)c(/C=C/c2nnc(Nc3ccccc3)o2)c1`, 96.5%.
